Measured values from PubChem BioAssay AID1159580 (chemical genetic matrix, 2015).
The campaign covered roughly 5,500 compounds. About 2,000 (36%) were called active. Roughly 18% stayed inconclusive and do not appear here. Some of the results follow. Values without a mark were called inactive. Rule as the data show it: active = normalized growth mostly below about 0.91 (no sharp cut-off); inconclusive = no clear call, values can overlap the other calls; inactive = mostly above about 0.92.

Test: chemical genetic growth profiling, strain panel (AID 1159580);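 also: tested at 20 µM; growth read once vehicle control cultures reached saturation at 30 °C; 1 = growth at the plate median or of vehicle wells; lower values mean less growth of the strain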
Settings: S. cerevisiae deletion strains, growth OD

For CC1C/C=C/C=C/C=C/C=C/C(O[C@@H]2O[C@H](C)[C@@H](O)[C@H](N)[C@@H]2O)CC2OC(O)(CC(O)CC3OC3/C=C/C(=O)O1)CC(O)C2C(=O)O (stereo not given in full), which normalized growth (locus YAL021C, strain ccr4, active compounds read low) is on record?
Its normalized growth is 1.02.

What about the normalized growth (locus YAL026C, strain drs2, active compounds read low) of the same compound?
Its normalized growth is 0.94.

What about the normalized growth (locus YAL030W, strain snc1, active compounds read low) of the same compound?
The normalized growth was 1.

What about the normalized growth (locus YBL061C, strain skt5, active compounds read low) of the same compound?
Its normalized growth is 1.

And the normalized growth (locus YBR009C, strain hhf1, active compounds read low)?
Its normalized growth is 0.981.

What about the normalized growth (locus YBR023C, strain chs3, active compounds read low) of the same compound?
Its normalized growth is 0.992.

And the normalized growth (locus YBR171W, strain sec66, active compounds read low)?
Its normalized growth is 0.142 (active).

What about the normalized growth (locus YBR231C, strain swc5, active compounds read low) of the same compound?
The normalized growth was 0.981.

And the normalized growth (locus YBR279W, strain paf1, active compounds read low)?
Its normalized growth is 1.

And the normalized growth (locus YCL011C, strain gbp2, active compounds read low)?
Its normalized growth is 0.989.

What about the normalized growth (locus YCL016C, strain dcc1, active compounds read low) of the same compound?
Its normalized growth is 0.993.

And the normalized growth (locus YCL061C, strain MRC1, active compounds read low)?
Its normalized growth is 0.802 (active).

What about the normalized growth (locus YCL069W, strain vba3, active compounds read low) of the same compound?
The normalized growth was 1.01.

What about the normalized growth (locus YCR088W, strain abp1, active compounds read low) of the same compound?
Its normalized growth is 0.126 (active).

What about the normalized growth (locus YDL005C, strain med2, active compounds read low) of the same compound?
The normalized growth was 0.993.

What about the normalized growth (locus YDL040C, strain nat1, active compounds read low) of the same compound?
Its normalized growth is 0.993.

And the normalized growth (locus YDR001C, strain nth1, active compounds read low)?
Its normalized growth is 1.

What about the normalized growth (locus YDR069C, strain doa4, active compounds read low) of the same compound?
Its normalized growth is 0.983.

And the normalized growth (locus YDR137W, strain rgp1, active compounds read low)?
The normalized growth was 1.01.

And the normalized growth (locus YDR159W, strain sac3, active compounds read low)?
The normalized growth was 0.958.

And the normalized growth (locus YDR195W, strain ref2)?
Its normalized growth is 0.945.

What about the normalized growth (locus YDR297W, strain sur2, active compounds read low) of the same compound?
Its normalized growth is 1.

What about the normalized growth (locus YDR334W, strain swr1, active compounds read low) of the same compound?
Its normalized growth is 0.999.

And the normalized growth (locus YDR335W, strain msn5, active compounds read low)?
The normalized growth was 0.985.

And the normalized growth (locus YDR392W, strain spt3, active compounds read low)?
Its normalized growth is 0.848.

What about the normalized growth (locus YEL003W, strain gim4, active compounds read low) of the same compound?
Its normalized growth is 0.991.

And the normalized growth (locus YEL037C, strain rad23, active compounds read low)?
Its normalized growth is 0.992.

What about the normalized growth (locus YEL061C, strain CIN8 (second series), active compounds read low) of the same compound?
The normalized growth was 0.984.

What about the normalized growth (locus YER015W, strain faa2, active compounds read low) of the same compound?
Its normalized growth is 0.823 (active).

What about the normalized growth (locus YER016W, strain bim1, active compounds read low) of the same compound?
The normalized growth was 0.978.

What about the normalized growth (locus YER111C, strain swi4, active compounds read low) of the same compound?
Its normalized growth is 0.981.

And the normalized growth (locus YER155C, strain BEM2 (second series), active compounds read low)?
Its normalized growth is 0.711 (active).

And the normalized growth (locus YFR010W, strain ubp6, active compounds read low)?
The normalized growth was 0.982.

What about the normalized growth (locus YGL167C, strain pmr1, active compounds read low) of the same compound?
The normalized growth was 0.984.

What about the normalized growth (locus YGL173C, strain kem1, active compounds read low) of the same compound?
Its normalized growth is 0.997.

And the normalized growth (locus YGL227W, strain vid30, active compounds read low)?
The normalized growth was 0.0655 (active).

What about the normalized growth (locus YGL240W, strain doc1, active compounds read low) of the same compound?
Its normalized growth is 0.996.

And the normalized growth (locus YGL253W, strain hxk2, active compounds read low)?
Its normalized growth is 0.973.

And the normalized growth (locus YHR013C, strain ard1, active compounds read low)?
The normalized growth was 0.957.

And the normalized growth (locus YHR027C, strain rpn1, active compounds read low)?
Its normalized growth is 1.

What about the normalized growth (locus YHR030C, strain SLT2, active compounds read low) of the same compound?
The normalized growth was 0.972.

And the normalized growth (locus YHR079C, strain IRE1, active compounds read low)?
Its normalized growth is 0.975.

What about the normalized growth (locus YHR142W, strain chs7, active compounds read low) of the same compound?
Its normalized growth is 1.02.

What about the normalized growth (locus YJL092W, strain hpr5, active compounds read low) of the same compound?
The normalized growth was 0.964.

And the normalized growth (locus YJL095W, strain BCK1 (second series), active compounds read low)?
The normalized growth was 1.

And the normalized growth (locus YJL095W, strain BCK1, active compounds read low)?
Its normalized growth is 1.

What about the normalized growth (locus YJL115W, strain asf1, active compounds read low) of the same compound?
The normalized growth was 1.

And the normalized growth (locus YJL129C, strain trk1, active compounds read low)?
Its normalized growth is 0.949.

And the normalized growth (locus YJL154C, strain vps35, active compounds read low)?
The normalized growth was 0.995.

What about the normalized growth (locus YJL164C, strain tpk1, active compounds read low) of the same compound?
The normalized growth was 1.01.

And the normalized growth (locus YJL166W, strain qcr8, active compounds read low)?
Its normalized growth is 0.992.

And the normalized growth (locus YJL187C, strain SWE1, active compounds read low)?
Its normalized growth is 1.

And the normalized growth (locus YJR066W, strain TOR1, active compounds read low)?
The normalized growth was 0.943.

What about the normalized growth (locus YKL160W, strain elf1, active compounds read low) of the same compound?
Its normalized growth is 1.04.

What about the normalized growth (locus YKR026C, strain gcn3, active compounds read low) of the same compound?
The normalized growth was 0.296 (active).

And the normalized growth (locus YKR091W, strain srl3, active compounds read low)?
Its normalized growth is 0.999.

And the normalized growth (locus YLL001W, strain dnm1, active compounds read low)?
Its normalized growth is 0.982.

And the normalized growth (locus YLL026W, active compounds read low)?
Its normalized growth is 1.

And the normalized growth (locus YLL041C, strain sdh2, active compounds read low)?
Its normalized growth is 0.998.

What about the normalized growth (locus YLR027C, strain aat2, active compounds read low) of the same compound?
Its normalized growth is 1.

What about the normalized growth (locus YLR113W, strain HOG1, active compounds read low) of the same compound?
The normalized growth was 1.02.

And the normalized growth (locus YLR221C, strain rsa3, active compounds read low)?
The normalized growth was 1.02.

And the normalized growth (locus YLR258W, strain gsy2, active compounds read low)?
The normalized growth was 0.977.

And the normalized growth (locus YLR262C, strain YPT6 (second series), active compounds read low)?
The normalized growth was 1.01.

What about the normalized growth (locus YLR320W, strain mms22, active compounds read low) of the same compound?
The normalized growth was 1.

And the normalized growth (locus YLR342W, strain FKS1, active compounds read low)?
Its normalized growth is 0.994.

And the normalized growth (locus YLR357W, strain rsc2, active compounds read low)?
Its normalized growth is 0.427 (active).

What about the normalized growth (locus YLR370C, strain arc18, active compounds read low) of the same compound?
The normalized growth was 1.02.

And the normalized growth (locus YLR384C, strain iki3, active compounds read low)?
Its normalized growth is 0.994.

What about the normalized growth (locus YML120C, strain ndi1, active compounds read low) of the same compound?
Its normalized growth is 1.01.

And the normalized growth (locus YMR058W, strain fet3, active compounds read low)?
The normalized growth was 0.921.

And the normalized growth (locus YMR125W, strain sto1, active compounds read low)?
Its normalized growth is 0.0829 (active).

What about the normalized growth (locus YMR129W, active compounds read low) of the same compound?
The normalized growth was 0.987.

And the normalized growth (locus YMR205C, strain PFK2, active compounds read low)?
Its normalized growth is 0.985.

What about the normalized growth (locus YMR231W, strain pep5, active compounds read low) of the same compound?
Its normalized growth is 0.997.

And the normalized growth (locus YNL071W, strain lat1, active compounds read low)?
The normalized growth was 1.

What about the normalized growth (locus YNL183C, strain NPR1, active compounds read low) of the same compound?
Its normalized growth is 0.956.

What about the normalized growth (locus YNL209W, strain ssb2, active compounds read low) of the same compound?
Its normalized growth is 0.999.

What about the normalized growth (locus YNL248C, strain rpa49, active compounds read low) of the same compound?
Its normalized growth is 0.544 (active).

What about the normalized growth (locus YNL322C, strain KRE1 (second series), active compounds read low) of the same compound?
Its normalized growth is 1.

What about the normalized growth (locus YNR049C, strain mso1, active compounds read low) of the same compound?
Its normalized growth is 0.994.

What about the normalized growth (locus YOR001W, strain rrp6, active compounds read low) of the same compound?
Its normalized growth is 1.01.

What about the normalized growth (locus YOR070C, strain gyp1, active compounds read low) of the same compound?
The normalized growth was 0.998.

What about the normalized growth (locus YOR080W, strain dia2, active compounds read low) of the same compound?
The normalized growth was 1.

And the normalized growth (locus YOR083W, strain WHI5, active compounds read low)?
The normalized growth was 1.03.

And the normalized growth (locus YOR106W, strain vam3, active compounds read low)?
The normalized growth was 1.03.

And the normalized growth (locus YOR231W, strain MKK1, active compounds read low)?
The normalized growth was 0.963.

What about the normalized growth (locus YOR265W, strain rbl2, active compounds read low) of the same compound?
The normalized growth was 0.999.

What about the normalized growth (locus YOR270C, strain vph1, active compounds read low) of the same compound?
The normalized growth was 0.948.

And the normalized growth (locus YOR290C, strain snf2, active compounds read low)?
The normalized growth was 0.953.

What about the normalized growth (locus YPL051W, strain arl3, active compounds read low) of the same compound?
The normalized growth was 1.

And the normalized growth (locus YPL078C, strain atp4, active compounds read low)?
The normalized growth was 1.02.

What about the normalized growth (locus YPL106C, strain sse1, active compounds read low) of the same compound?
Its normalized growth is 1.01.

What about the normalized growth (locus YPL240C, strain hsp82, active compounds read low) of the same compound?
Its normalized growth is 1.

What about the normalized growth (locus YPL256C, strain CLN2, active compounds read low) of the same compound?
The normalized growth was 0.991.
